Experiments:
[1] = system: Vero E6 infected with SARS-CoV-2; assay: morphology score (similarity to uninfected cells); higher = more like uninfected cells; details: 24 h
[2] = system: Vero E6 infected with SARS-CoV-2; assay: SARS-CoV-2 infection rate relative to infected DMSO; higher = more infection, active = 60 or less; details: 24 h

Row | SMILES | morphology score [1] | SARS-CoV-2 infection rate [2]
1 | CC(C)C[C@H](NC(=O)CNC(=O)c1cc(Cl)ccc1Cl)B(O)O [ixazomib] (0.833333 µM) | -0.0337 | 93.5% (inactive)
2 | CO[C@@H](C)Cn1c(=O)n(C)c2cnc3ccc(-c4cncc(C(C)(C)O)c4)cc3c21 (10 µM) | -0.000833 | 112% (inactive)
3 | Cc1ccc(S(=O)(=O)NC(=O)NN2CCCCCC2)cc1 [tolazamide] (10 µM) | 0.103 | 100% (inactive)
4 | O=C(O)CN1C(=O)c2cccc3cccc(c23)C1=O [alrestatin] (10 µM) | 0.0519 | 106% (inactive)
5 | C[C@]12CC[C@@H]3c4ccc(O)cc4C[C@@H](CCCCCCCCC[S+]([O-])CCCC(F)(F)C(F)(F)F)[C@H]3[C@@H]1CC[C@@H]2O (some centres not stated) [fulvestrant] (10 µM) | -0.187 | 110% (inactive)
6 | COC1=C(OC)C(=O)C(CCCCCCCCCCO)=C(C)C1=O [idebenone] (10 µM) | -0.0056 | 92.5% (inactive)
7 | CC(=O)N[C@H](Cc1ccc2ccccc2c1)C(=O)N[C@H](Cc1ccc(Cl)cc1)C(=O)N[C@H](Cc1cccnc1)C(=O)N[C@@H](CO)C(=O)N[C@@H](Cc1ccc(O)cc1)C(=O)N[C@H](CCCNC(N)=O)C(=O)N[C@@H](CC(C)C)C(=O)N[C@@H](CCCNC(=N)N)C(=O)N1CCC[C@H]1C(=O)N[C@H](C)C(N)=O [cetrorelix] (10 µM) | 0.394 | 79.5% (inactive)
8 | O=C(O)Cc1sc(-c2ccccc2)nc1-c1ccc(Cl)cc1 [fentiazac] (10 µM) | 0.0803 | 100% (inactive)
9 | CC(C)(O)c1coc(S(=O)(=O)NC(=O)Nc2c3c(cc4c2CCC4)CCC3)c1 (10 µM) | 0.0866 | 93.5% (inactive)
10 | O=C(/C=C/c1cccc(F)c1)NC1CC1 [cinflumide] (10 µM) | -0.00378 | 110% (inactive)
11 | COc1ccc(C2(CNC(=O)c3ccc(NC(=O)c4ccco4)cc3)CCOCC2)cc1 (0.833333 µM) | 0.269 | 93% (inactive)
12 | O=C1C2C=Nc3ccccc3C2=NN1c1ccc(Cl)cc1 (configuration not stated) (10 µM) | -0.264 | 120% (inactive)
13 | c1nc(CC2CCNCC2)c[nH]1 [immepip] (10 µM) | 0.0471 | 101% (inactive)
14 | CC(C)(C)C#Cc1cc(N(C(=O)[C@H]2CC[C@H](C)CC2)[C@H]2CC[C@@H](O)CC2)c(C(=O)O)s1 (10 µM) | -0.117 | 107% (inactive)
15 | CC1(C)C(=O)N(CCN2CCC(C(=O)c3ccc(F)cc3)CC2)c2ccccc21 (10 µM) | -0.158 | 110% (inactive)
16 | Cc1ccc(S(=O)(=O)NC(=O)NN2CC3CCCC3C2)cc1 (configuration not stated) [gliclazide] (10 µM) | 0.0635 | 106% (inactive)
17 | Cc1cccc(-c2nn3c(c2-c2ccnc4ccc(C(N)=O)cc24)CCC3)n1 (10 µM) | 0.128 | 100% (inactive)
18 | COc1cc(NC(=O)c2ccc(-c3ccc(Cl)cc3)o2)cc(OC)c1 (10 µM) | 0.0298 | 112% (inactive)
19 | O=C1NCCN1CCN1CCC(c2cn(-c3ccc(F)cc3)c3ccc(Cl)cc23)CC1 [sertindole] (0.833333 µM) | -0.0791 | 106% (inactive)
20 | CCCCCCCCCCC(O)C1C=CC2C(=O)N(c3ccccc3)C(=O)C2N1Nc1ccc([N+](=O)[O-])cc1 (configuration not stated) (10 µM) | 0.496 | 69.5% (inactive)
21 | CCn1cc(C(=O)O)c(=O)c2cc(F)c(N3CCNC(C)C3)c(F)c21 (configuration not stated) [lomefloxacin] (10 µM) | 0.0917 | 96.5% (inactive)

Row | SMILES | morphology score [1] | SARS-CoV-2 infection rate [2]
22 | Cc1cc(C)c(S(=O)(=O)n2cc(C)cc2C)c(C)c1 (10 µM) | 0.0664 | 102% (inactive)
23 | CC(C)(C)c1ccc(S(=O)(=O)/C=C/C#N)cc1 (0.833333 µM) | 0.173 | 89.5% (inactive)
24 | C[C@H](N)[C@H](O)c1cccc(O)c1 [metaraminol] (10 µM) | -0.0578 | 104% (inactive)
25 | CCN(CC)CCNC(=O)c1ccc(N)cc1 [procainamide] (10 µM) | 0.00737 | 116% (inactive)
26 | CCCCOc1ccc(C(=O)CCN2CCCCC2)cc1 [dyclonine] (10 µM) | 0.347 | 91.5% (inactive)
27 | O=C(O)CCCc1c[nH]c2ccccc12 [3-indolebutyric-acid] (10 µM) | 0.123 | 114% (inactive)
28 | CNCc1ccc(-c2[nH]c3cc(F)cc4c3c2CCNC4=O)cc1 [rucaparib] (10 µM) | 0.234 | 83% (inactive)
29 | C=CC(=O)Nc1ccc2ncnc(Nc3cccc(Br)c3)c2c1 (0.833333 µM) | 0.0618 | 90% (inactive)
30 | NC(=O)CC[C@H](N)C(=O)O [L-glutamine] (10 µM) | 0.278 | 94% (inactive)
31 | O=C(O)CCCNC(=O)c1cccnc1 [pikamilone] (10 µM) | 0.0672 | 100% (inactive)
32 | Cc1oc(-c2ccccc2)nc1CCOc1ccc(CC2SC(=O)NC2=O)c2sccc12 (configuration not stated) [edaglitazone] (10 µM) | 0.29 | 90.5% (inactive)
33 | CCOc1ccc2nc(SCCN3CCOCC3)[nH]c2c1 [afobazole] (10 µM) | -0.0209 | 111% (inactive)
34 | O=S(=O)(N[C@H]1CC[C@@](c2cc(F)ccc2F)(S(=O)(=O)c2ccc(Cl)cc2)CC1)C(F)(F)F (10 µM) | 0.0636 | 104% (inactive)
35 | CCS(=O)(=O)c1cccc(-c2cc(C(=O)NC3CCN(C)CC3)c(C)c3[nH]c4ncc(C)cc4c23)c1 (0.833333 µM) | 0.14 | 105% (inactive)
36 | C[C@@H](C(=O)O)c1ccc(-c2ccccc2)c(F)c1 (racemic) [flurbiprofen-(+/-)] (10 µM) | 0.232 | 107% (inactive)
37 | O=C(O)Cn1c2c(c3cc(F)ccc31)CN(C(=O)c1cccc3ccccc13)CC2 [setipiprant] (10 µM) | -0.161 | 108% (inactive)
38 | COC(=O)C1=C(C)NC(C)=C([N+](=O)[O-])[C@@H]1c1ccccc1C(F)(F)F (racemic) (10 µM) | 0.192 | 91.8% (inactive)
39 | CN1C(=O)CN=C(c2ccccc2)c2cc(Cl)ccc21 [diazepam] (10 µM) | 0.0883 | 108% (inactive)
40 | C[C@@H](O)[C@H]1C(=O)N2C(C(=O)O)=C(S[C@@H]3CN[C@H](CNS(N)(=O)=O)C3)[C@H](C)[C@H]12 [doripenem] (10 µM) | 0.131 | 100% (inactive)
41 | CC1C(=O)OC2C(O)C34C5CC(C(C)(C)C)C36C(OC(=O)C6O)OC4(C(=O)O5)C12O (configuration not stated) [ginkgolide-B] (10 µM) | 0.264 | 93% (inactive)
42 | CCOc1ccc(C[C@H]2NC(=O)CCSSC[C@@H](C(=O)N3CCC[C@H]3C(=O)N[C@@H](CCCN)C(=O)NCC(N)=O)NC(=O)[C@H](CC(N)=O)NC(=O)[C@H]([C@@H](C)O)NC(=O)[C@H]([C@@H](C)CC)NC2=O)cc1 [atosiban] (10 µM) | 0.175 | 91% (inactive)

Row | SMILES | morphology score [1] | SARS-CoV-2 infection rate [2]
43 | COc1ccc([C@@H]2CC(=O)c3c(O)cc(O)cc3O2)cc1O [hesperetin] (10 µM) | 0.0387 | 107% (inactive)
44 | O=C(Nc1ccncc1)C(=O)c1cn(Cc2ccc(Cl)cc2)c2ccccc12 [indibulin] (0.833333 µM) | -0.246 | 124% (inactive)
45 | S=C(NCCc1ccccn1)Nc1ccc(Br)cn1 [trovirdine] (10 µM) | 0.00939 | 110% (inactive)
46 | Clc1ccc(CSC(Cn2ccnc2)c2ccc(Cl)cc2Cl)cc1 (configuration not stated) [sulconazole] (10 µM) | -0.0348 | 110% (inactive)
47 | C=CCc1cc(OC)c(O)c(C(=O)NCCO)c1 [alibendol] (10 µM) | 0.101 | 118% (inactive)
48 | CCN1CCCC1=O [1-ethyl-2-pyrrolidone] (10 µM) | 0.128 | 104% (inactive)
49 | COc1cc(N)c(Cl)cc1C(=O)N[C@@H]1CCN(CCCOc2ccc(F)cc2)C[C@@H]1OC (racemic) [cisapride] (10 µM) | -0.0266 | 112% (inactive)
50 | NC(=O)N1c2ccccc2CC(=O)c2ccccc21 [oxcarbazepine] (10 µM) | 0.0932 | 108% (inactive)
51 | O=C(Nc1ccc(F)cc1)N1CCc2ccccc2[C@@H]1c1ccc(C(F)(F)F)cc1 (10 µM) | 0.195 | 87% (inactive)
52 | O=C(O)CNC(=O)C1C(=O)N(C2CCCCC2)C(=O)N(C2CCCCC2)C1=O [daprodustat] (10 µM) | 0.206 | 81.5% (inactive)
53 | C=C[C@](C)(O)CC[C@@H]1[C@@]2(C)CCCC(C)(C)[C@@H]2CC[C@@]1(C)O [sclareol] (10 µM) | 0.142 | 95.5% (inactive)
54 | COC(=O)Nc1ccc2[nH]cc(CCNC(C)=O)c2c1 (10 µM) | 0.0711 | 108% (inactive)
55 | CCN(CC)C(C)C(=O)c1ccccc1 (configuration not stated) [amfepramone] (10 µM) | 0.016 | 116% (inactive)
56 | CN(C)CC(=O)Nc1ccc2[nH]c(=O)c3ccccc3c2c1 (10 µM) | 0.202 | 92.5% (inactive)
57 | O=C(CN1CCN(C(=O)c2ccco2)CC1)Nc1cc(C(F)(F)F)ccc1Cl (10 µM) | 0.00654 | 103% (inactive)
58 | COc1cc(-c2ccc(=O)[nH]n2)ccc1OC(F)F [zardaverine] (10 µM) | 0.289 | 83.5% (inactive)
59 | Cc1cc(Nc2cc(N3CCN(C)CC3)nc(Sc3ccc(NC(=O)C4CC4)cc3)n2)n[nH]1 [tozasertib] (10 µM) | 0.292 | 119% (inactive)
60 | CCCCCOC(=O)Nc1nc(=O)n([C@@H]2O[C@H](C)[C@@H](O)[C@H]2O)cc1F [capecitabine] (10 µM) | -0.208 | 114% (inactive)
61 | Nc1ncnc2c1c(-c1ccc(Oc3ccccc3)cc1)nn2C1CCCC1 (10 µM) | -0.00746 | 122% (inactive)
